Tests used:
Format in all cases: functional
[1] = molecular target: Solute carrier family 2, facilitated glucose transporter member 1 (Homo sapiens) (UniProt P11166); test: ST_JUDE_LEISH: Cytotoxicity at 2uM final concentration against transgenic Leishmania Mexicana promastigotes LmGLUT1 that are glucose transport deficient and complemented with the human glucose transporter GLUT1. Activity is measured by DNA content using SYBR green in vitro
[2] = molecular target: Hexose transporter 1 (Plasmodium falciparum) (UniProt O97467); test: ST_JUDE_LEISH: Cytotoxicity at 2uM final concentration against transgenic Leishmania Mexicana promastigotes LmPfHT that are glucose transport deficient and complemented with the Plasmodium falciparum hexose transporter. Activity is measured by DNA content using SYBR green in vitro
[3] = molecular target: Glucose transporter (Leishmania mexicana) (UniProt O61059); test: ST_JUDE_LEISH: Cytotoxicity at 2uM final concentration against transgenic Leishmania Mexicana promastigotes LmGT2 that are glucose transport deficient and complemented with the L. Mexicana glucose transporter 2. Activity is measured by DNA content using SYBR green in vitro

Sequence of Solute carrier family 2, facilitated glucose transporter member 1 (Homo sapiens) (P11166 whole entry): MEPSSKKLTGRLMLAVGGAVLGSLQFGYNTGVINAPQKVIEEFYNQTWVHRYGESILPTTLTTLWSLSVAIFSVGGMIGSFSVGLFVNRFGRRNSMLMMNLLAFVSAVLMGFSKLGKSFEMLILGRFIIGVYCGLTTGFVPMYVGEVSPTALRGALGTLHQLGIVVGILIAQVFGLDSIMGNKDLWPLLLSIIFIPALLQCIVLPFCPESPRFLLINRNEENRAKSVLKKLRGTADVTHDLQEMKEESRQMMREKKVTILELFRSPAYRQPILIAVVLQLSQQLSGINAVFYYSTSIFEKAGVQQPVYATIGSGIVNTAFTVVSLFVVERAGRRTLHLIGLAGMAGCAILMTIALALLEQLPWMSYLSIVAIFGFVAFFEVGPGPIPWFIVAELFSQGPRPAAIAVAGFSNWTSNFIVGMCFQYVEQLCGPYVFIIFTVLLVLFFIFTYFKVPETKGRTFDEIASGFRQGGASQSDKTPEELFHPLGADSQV

Compound	inhibition [1] [%]	inhibition [2] [%]	inhibition [3] [%]
CC[C@H](C)CNC(=O)c1ccnc(-c2cccc(CN3CCC(N4CCCC4)CC3)c2)c1	0.78	-0.95	0.7
CO/C(=C\C=C\c1cc2cc(Cl)c(Cl)cc2[nH]1)C(=O)NCCCN1CCN(c2cccc(CCCO)c2)CC1	6	5.32	5.89
c1ccc(OCCCCN2CCCCC2)cc1	0.95	0.56	-4.15
Cc1sc(N2CCCCC2)nc1C(=O)Nc1ccc(F)cc1C(F)(F)F	3.13	-1.54	0.73
Cc1nc(N2CCC(C)CC2)c2c3c(sc2n1)CCCC3	2.21	2.09	0.47
CCN(CC)CCN(Cc1ccc(-c2ccc(C(F)(F)F)cc2)cc1)C(=O)Cn1cc(Cc2cnn(C)c2)c(=O)n2nc(-c3ccccc3)cc12	4.45	4.37	4.16
O=C(C1CC1)N1c2ccccc2CCc2ccccc21	-0.93	-0.1	-0.64
CCNc1cc(C)nc(Nc2ccc(NC(=O)c3cccs3)cc2)n1	4.59	5.9	1.85
O=C(N[C@@H](Cc1ccccc1)C(=O)NCc1cccc(C(F)(F)F)c1)c1ccc(O)c(-c2ccc(Cl)c(Cl)c2)c1	3.7	0.97	-2.02
CCOc1ccc2c(=NN=Cc3ccc(F)cc3)cc(C)[nH]c2c1	4.44	3.21	1.49
O=C(N[C@@H](CC1CCCCC1)C(=O)NC1CC1)c1ccc(O)c(-c2cccc(C(F)(F)F)c2)c1	3.48	2.6	3.88
COc1ccc(NC(=O)c2ccc(-c3cccc(OCc4ccccc4)c3)cc2)cc1N1CCN(C)CC1	1.72	0.6	-0.95

Source: ChEMBL document CHEMBL3433997, “St. Jude Leishmania screening dataset” (2016)
